# From ChEMBL document CHEMBL1961873, “Compounds: GSK PKIS; Assays: Nanosyn kinase panel” (2012)
# Experiments:
# [1] = target: Sphingosine kinase 1 (Homo sapiens) (UniProt Q9NYA1); details: at 1 µM;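 also: mean SPHK1 inhibition value reported from the GSK PKIS kinase panel screen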
# [2] = target: T1, Sphingosine kinase 2 (Homo sapiens) (UniProt Q9NRA0); details: at 0.1 µM
# T1 sequence (whole entry): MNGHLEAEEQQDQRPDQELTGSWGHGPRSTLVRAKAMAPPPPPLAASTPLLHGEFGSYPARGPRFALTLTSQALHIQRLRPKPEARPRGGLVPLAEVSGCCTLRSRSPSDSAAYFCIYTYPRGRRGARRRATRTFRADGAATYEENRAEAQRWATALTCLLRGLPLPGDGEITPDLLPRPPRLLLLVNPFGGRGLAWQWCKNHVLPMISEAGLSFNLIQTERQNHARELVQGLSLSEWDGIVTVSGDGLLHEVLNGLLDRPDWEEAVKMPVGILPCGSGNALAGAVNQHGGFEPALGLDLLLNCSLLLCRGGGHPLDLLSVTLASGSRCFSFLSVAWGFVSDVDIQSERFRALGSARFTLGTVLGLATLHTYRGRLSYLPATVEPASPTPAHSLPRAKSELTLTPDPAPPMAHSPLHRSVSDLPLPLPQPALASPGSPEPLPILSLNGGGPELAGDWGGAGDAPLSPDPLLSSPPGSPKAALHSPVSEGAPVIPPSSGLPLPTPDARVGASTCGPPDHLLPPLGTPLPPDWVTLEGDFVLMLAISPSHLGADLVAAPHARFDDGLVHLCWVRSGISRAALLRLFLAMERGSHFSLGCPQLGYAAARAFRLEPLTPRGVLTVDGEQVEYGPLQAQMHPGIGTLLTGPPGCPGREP
# [3] = target: T1, Sphingosine kinase 2 (Homo sapiens); details: at 1 µM
# [4] = target: Casein kinase II subunit alpha (Homo sapiens) (UniProt P68400); details: at 0.1 µM
# [5] = target: Casein kinase II subunit alpha (Homo sapiens) (UniProt P68400); details: at 1 µM
# [6] = target: T2, Inhibitor of nuclear factor kappa-B kinase subunit alpha (Homo sapiens) (UniProt O15111); details: at 0.1 µM
# T2 sequence (whole entry): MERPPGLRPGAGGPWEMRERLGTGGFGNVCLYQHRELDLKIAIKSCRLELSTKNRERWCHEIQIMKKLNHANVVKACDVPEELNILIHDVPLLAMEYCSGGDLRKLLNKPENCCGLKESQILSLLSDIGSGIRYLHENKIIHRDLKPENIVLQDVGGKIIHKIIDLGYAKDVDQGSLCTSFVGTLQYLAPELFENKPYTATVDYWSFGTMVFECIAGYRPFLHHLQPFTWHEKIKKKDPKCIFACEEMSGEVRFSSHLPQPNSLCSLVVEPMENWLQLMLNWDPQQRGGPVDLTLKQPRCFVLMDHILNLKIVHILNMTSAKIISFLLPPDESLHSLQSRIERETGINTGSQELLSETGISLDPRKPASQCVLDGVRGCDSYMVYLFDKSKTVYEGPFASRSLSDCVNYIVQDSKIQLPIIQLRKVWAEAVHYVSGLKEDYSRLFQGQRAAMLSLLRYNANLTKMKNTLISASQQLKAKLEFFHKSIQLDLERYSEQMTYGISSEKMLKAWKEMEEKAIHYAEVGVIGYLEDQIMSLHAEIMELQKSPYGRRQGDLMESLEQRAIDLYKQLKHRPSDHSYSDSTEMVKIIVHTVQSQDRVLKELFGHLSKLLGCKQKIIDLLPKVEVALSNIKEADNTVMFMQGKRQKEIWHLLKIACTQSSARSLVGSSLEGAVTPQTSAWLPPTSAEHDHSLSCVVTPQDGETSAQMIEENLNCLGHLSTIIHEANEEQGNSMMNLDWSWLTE
# [7] = target: T2, Inhibitor of nuclear factor kappa-B kinase subunit alpha (Homo sapiens); details: at 1 µM
# [8] = target: T3, Inhibitor of nuclear factor kappa-B kinase subunit beta (Homo sapiens) (UniProt O14920); details: at 0.1 µM
# T3 sequence (whole entry): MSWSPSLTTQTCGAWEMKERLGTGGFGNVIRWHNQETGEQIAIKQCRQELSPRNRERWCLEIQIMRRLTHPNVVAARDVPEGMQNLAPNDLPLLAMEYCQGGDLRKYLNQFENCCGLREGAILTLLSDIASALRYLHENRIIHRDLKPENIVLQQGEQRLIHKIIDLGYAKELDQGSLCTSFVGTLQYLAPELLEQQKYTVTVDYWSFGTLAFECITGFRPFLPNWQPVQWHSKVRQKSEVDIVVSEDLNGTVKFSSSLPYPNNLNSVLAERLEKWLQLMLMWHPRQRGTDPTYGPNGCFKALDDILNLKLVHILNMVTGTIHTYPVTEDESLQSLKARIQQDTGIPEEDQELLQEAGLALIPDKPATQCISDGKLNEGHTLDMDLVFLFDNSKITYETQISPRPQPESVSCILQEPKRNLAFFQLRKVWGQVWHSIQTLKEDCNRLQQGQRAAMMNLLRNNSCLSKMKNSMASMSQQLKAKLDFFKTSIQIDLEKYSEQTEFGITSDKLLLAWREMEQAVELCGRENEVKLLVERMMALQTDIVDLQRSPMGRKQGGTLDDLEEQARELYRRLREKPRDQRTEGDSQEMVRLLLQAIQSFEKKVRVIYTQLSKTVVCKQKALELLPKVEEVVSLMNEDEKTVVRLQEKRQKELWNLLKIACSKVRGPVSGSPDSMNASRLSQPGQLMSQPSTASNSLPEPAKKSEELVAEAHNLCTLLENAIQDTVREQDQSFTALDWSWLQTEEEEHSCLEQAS
# [9] = target: T3, Inhibitor of nuclear factor kappa-B kinase subunit beta (Homo sapiens); details: at 1 µM
# [10] = target: T4, Inhibitor of nuclear factor kappa-B kinase subunit epsilon (Homo sapiens) (UniProt Q14164); details: at 0.1 µM
# T4 sequence (whole entry): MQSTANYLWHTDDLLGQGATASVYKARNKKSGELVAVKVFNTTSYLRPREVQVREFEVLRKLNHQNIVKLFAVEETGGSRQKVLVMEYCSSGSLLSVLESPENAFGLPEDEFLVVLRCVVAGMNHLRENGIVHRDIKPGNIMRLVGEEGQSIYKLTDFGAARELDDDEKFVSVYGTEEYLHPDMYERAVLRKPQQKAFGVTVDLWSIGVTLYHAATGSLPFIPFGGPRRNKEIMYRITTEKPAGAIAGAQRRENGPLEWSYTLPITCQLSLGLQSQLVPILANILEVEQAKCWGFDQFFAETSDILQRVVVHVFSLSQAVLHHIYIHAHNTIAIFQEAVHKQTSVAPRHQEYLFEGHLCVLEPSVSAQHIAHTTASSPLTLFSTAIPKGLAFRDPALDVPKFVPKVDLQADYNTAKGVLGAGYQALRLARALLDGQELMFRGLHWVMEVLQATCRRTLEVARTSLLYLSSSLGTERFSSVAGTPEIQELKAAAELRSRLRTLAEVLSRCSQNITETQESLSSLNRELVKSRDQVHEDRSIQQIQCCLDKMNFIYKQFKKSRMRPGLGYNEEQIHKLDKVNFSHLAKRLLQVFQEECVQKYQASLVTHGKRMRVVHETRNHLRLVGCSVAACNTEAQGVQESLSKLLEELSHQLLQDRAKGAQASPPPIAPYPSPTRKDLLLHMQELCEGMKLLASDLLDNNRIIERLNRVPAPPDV
# [11] = target: T4, Inhibitor of nuclear factor kappa-B kinase subunit epsilon (Homo sapiens); details: at 1 µM
# [12] = target: T5, Serine/threonine-protein kinase Nek1 (Homo sapiens) (UniProt Q96PY6); details: at 0.1 µM
# T5 sequence (whole entry): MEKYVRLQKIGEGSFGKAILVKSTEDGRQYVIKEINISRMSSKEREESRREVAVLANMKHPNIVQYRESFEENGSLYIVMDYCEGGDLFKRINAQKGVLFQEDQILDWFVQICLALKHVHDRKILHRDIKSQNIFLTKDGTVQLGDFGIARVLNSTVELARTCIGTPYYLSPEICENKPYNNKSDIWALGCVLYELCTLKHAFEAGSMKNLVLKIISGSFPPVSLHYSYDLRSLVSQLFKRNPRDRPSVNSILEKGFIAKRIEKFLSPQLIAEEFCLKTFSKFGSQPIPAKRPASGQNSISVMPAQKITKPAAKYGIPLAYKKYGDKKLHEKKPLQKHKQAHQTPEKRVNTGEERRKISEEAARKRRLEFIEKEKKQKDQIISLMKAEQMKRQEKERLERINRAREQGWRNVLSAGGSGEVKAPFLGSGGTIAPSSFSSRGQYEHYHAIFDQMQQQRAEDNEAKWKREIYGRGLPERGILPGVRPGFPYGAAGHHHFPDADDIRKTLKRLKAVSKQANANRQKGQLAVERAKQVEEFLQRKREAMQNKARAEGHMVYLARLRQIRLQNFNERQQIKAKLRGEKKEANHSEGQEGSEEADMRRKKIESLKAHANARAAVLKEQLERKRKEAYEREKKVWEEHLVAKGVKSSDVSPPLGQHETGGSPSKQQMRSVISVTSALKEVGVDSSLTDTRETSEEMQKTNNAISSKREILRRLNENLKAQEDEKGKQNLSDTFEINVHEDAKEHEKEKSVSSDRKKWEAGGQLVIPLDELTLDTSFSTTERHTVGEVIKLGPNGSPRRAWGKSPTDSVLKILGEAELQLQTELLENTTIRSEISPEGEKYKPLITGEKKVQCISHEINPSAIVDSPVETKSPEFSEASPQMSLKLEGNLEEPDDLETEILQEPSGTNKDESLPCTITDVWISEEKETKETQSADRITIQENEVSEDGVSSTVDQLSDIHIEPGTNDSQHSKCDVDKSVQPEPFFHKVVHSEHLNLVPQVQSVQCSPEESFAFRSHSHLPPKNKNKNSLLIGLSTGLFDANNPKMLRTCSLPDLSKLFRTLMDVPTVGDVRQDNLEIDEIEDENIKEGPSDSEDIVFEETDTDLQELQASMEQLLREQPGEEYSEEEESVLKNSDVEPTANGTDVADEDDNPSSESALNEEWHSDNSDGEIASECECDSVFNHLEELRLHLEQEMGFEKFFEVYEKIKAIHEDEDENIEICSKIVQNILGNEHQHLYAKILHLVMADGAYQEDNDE
# [13] = target: T5, Serine/threonine-protein kinase Nek1 (Homo sapiens); details: at 1 µM
# [14] = target: T6, Serine/threonine-protein kinase Nek2 (Homo sapiens) (UniProt P51955); details: at 0.1 µM
# T6 sequence (whole entry): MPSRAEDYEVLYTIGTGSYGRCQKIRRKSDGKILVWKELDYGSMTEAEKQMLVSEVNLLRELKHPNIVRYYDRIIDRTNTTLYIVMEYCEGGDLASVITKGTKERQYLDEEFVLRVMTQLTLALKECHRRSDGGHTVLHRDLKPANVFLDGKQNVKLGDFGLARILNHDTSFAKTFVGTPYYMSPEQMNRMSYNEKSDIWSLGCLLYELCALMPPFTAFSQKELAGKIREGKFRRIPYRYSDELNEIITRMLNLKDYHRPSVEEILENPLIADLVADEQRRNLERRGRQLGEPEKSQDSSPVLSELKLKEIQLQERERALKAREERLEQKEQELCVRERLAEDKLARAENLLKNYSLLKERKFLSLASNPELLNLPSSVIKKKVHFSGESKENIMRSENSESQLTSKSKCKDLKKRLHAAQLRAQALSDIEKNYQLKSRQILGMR
# [15] = target: T6, Serine/threonine-protein kinase Nek2 (Homo sapiens); details: at 1 µM
# [16] = target: Serine/threonine-protein kinase Nek6 (Homo sapiens) (UniProt Q9HC98); details: at 0.1 µM
# [17] = target: Serine/threonine-protein kinase Nek6 (Homo sapiens) (UniProt Q9HC98); details: at 1 µM
# [18] = target: Serine/threonine-protein kinase Nek7 (Homo sapiens) (UniProt Q8TDX7); details: at 0.1 µM
# [19] = target: Serine/threonine-protein kinase Nek7 (Homo sapiens) (UniProt Q8TDX7); details: at 1 µM
# [20] = target: T7, Serine/threonine-protein kinase Nek9 (Homo sapiens) (UniProt Q8TD19); details: at 0.1 µM;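 also: reported value is the mean percent inhibition of NEK9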
# T7 sequence (whole entry): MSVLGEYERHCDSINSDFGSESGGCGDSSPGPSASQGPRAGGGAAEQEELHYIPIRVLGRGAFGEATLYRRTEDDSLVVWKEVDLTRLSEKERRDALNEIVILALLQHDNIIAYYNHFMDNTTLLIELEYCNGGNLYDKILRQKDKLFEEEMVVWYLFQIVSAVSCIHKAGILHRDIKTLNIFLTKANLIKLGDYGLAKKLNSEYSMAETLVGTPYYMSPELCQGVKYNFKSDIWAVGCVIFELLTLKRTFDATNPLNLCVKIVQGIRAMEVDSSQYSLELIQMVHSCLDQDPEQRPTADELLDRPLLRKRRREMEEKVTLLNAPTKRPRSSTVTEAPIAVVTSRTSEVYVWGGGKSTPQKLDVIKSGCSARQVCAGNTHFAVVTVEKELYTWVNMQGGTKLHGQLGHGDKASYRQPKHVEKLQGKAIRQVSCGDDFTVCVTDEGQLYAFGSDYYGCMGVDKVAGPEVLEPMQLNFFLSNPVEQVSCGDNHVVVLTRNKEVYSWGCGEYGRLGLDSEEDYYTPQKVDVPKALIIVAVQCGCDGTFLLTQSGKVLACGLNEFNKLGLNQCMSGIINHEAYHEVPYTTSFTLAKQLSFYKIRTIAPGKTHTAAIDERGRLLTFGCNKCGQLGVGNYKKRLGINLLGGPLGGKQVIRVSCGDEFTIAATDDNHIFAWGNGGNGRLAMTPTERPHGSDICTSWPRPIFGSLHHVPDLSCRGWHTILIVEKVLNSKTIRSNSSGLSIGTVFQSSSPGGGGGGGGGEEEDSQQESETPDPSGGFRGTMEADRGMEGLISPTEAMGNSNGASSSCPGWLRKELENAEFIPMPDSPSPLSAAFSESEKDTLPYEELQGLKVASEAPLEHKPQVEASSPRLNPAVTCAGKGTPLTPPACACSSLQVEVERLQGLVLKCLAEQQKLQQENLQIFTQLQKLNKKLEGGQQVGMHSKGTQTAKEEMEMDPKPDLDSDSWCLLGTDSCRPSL
# Casein kinase II subunit alpha (Homo sapiens), sequence (P68400 whole entry, looked up): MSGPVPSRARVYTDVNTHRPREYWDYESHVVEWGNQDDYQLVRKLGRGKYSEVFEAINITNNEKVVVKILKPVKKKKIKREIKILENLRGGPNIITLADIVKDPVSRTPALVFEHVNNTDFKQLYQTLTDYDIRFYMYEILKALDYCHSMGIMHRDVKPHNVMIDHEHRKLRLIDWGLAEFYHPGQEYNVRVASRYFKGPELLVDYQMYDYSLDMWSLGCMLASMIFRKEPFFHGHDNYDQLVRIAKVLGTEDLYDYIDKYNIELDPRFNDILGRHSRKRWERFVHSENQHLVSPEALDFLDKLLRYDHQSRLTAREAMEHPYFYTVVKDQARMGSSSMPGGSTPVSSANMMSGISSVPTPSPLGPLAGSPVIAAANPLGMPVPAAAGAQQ
# Serine/threonine-protein kinase Nek7 (Homo sapiens), sequence (Q8TDX7 whole entry, looked up): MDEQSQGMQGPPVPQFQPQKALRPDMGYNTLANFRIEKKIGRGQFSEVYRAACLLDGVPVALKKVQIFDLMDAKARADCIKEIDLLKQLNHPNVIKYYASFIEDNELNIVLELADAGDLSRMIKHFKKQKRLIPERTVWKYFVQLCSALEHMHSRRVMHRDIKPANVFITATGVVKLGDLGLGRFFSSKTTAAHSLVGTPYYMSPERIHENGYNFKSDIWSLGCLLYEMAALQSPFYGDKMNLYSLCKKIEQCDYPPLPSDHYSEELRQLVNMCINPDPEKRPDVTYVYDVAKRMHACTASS
# Serine/threonine-protein kinase Nek6 (Homo sapiens), sequence (Q9HC98 whole entry): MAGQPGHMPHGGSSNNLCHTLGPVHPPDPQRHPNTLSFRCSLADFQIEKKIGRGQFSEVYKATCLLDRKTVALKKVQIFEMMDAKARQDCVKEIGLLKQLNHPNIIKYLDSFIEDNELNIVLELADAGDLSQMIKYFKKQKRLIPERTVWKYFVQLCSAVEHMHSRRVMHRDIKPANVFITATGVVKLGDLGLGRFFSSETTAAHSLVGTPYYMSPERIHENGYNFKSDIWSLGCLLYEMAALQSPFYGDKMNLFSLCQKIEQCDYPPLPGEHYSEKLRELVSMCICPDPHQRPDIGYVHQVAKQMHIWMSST
# Sphingosine kinase 1 (Homo sapiens), sequence (Q9NYA1 whole entry): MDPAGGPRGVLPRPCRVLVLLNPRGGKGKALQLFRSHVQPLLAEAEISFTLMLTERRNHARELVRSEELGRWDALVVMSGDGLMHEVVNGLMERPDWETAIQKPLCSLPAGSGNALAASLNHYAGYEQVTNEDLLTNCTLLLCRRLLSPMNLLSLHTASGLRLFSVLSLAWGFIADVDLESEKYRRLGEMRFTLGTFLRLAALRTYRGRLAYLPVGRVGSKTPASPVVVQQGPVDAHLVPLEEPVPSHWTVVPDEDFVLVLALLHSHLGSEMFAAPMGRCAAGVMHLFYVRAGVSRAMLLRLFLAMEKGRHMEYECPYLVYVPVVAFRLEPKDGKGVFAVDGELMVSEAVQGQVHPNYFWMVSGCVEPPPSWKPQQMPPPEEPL
compound,measurement,setting,value
CCn1c(-c2nonc2N)nc2c(N3CCCC3)nccc21,inhibition,[1],-1.44%
same,inhibition,[2],0.74%
same,inhibition,[3],-0.77%
same,inhibition,[4],-0.14%
same,inhibition,[5],-0.49%
same,inhibition,[6],8.52%
same,inhibition,[7],5.88%
same,inhibition,[8],0.45%
same,inhibition,[9],-0.76%
same,inhibition,[10],-2.71%
same,inhibition,[11],-2.89%
same,inhibition,[12],-0.04%
same,inhibition,[13],0.27%
same,inhibition,[14],-0.88%
same,inhibition,[15],-0.91%
same,inhibition,[16],0.88%
same,inhibition,[17],-1.63%
same,inhibition,[18],2.1%
same,inhibition,[19],-1.35%
same,inhibition,[20],2.28%
